Reference: PMC5540273 (PLoS ONE, 2017)

Key:
Conditions in all cases: concentration: 1 μM, replicates: in singlicate; n = 1
NEK11 = test system: NEK11
NEK1 = test system: NEK1
NEK2 = test system: NEK2
NEK3 = test system: NEK3
NEK4 = test system: NEK4
NEK5 = test system: NEK5
NEK6 = test system: NEK6
NEK7 = test system: NEK7
NEK9 = test system: NEK9
NIK = test system: T1, NIK
T1 construct: gene MAP3K14
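Note: KINOMEscan kinase panel screen.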

Row | SMILES | %Inh (NEK11) [%] | %Inh (NEK1) [%] | %Inh (NEK2) [%] | %Inh (NEK3) [%] | %Inh (NEK4) [%] | %Inh (NEK5) [%] | %Inh (NEK6) [%] | %Inh (NEK7) [%] | %Inh (NEK9) [%] | %Inh (NIK) [%]
1 | COc1ccc(Nc2nccc(N3CCC(NC(=O)Nc4cccc(OC)c4)C3)n2)cc1 (stereo not drawn) [GSK1379742] | 0 | 0 | 17 | 0 | 0 | 3 | 0 | 0 | 2 | 7
2 | O=C(O)C(F)(F)F.O=C(O)C(F)(F)F.O=c1[nH]ccc2nc(N[C@@H]3CCCNC3)nc(Nc3ccc(S(=O)(=O)N4CCOCC4)cc3)c12 [GSK2177277] | 0 | 62 | 80 | 89 | 96.1 | 51 | 46 | 35 | 14 | 87
3 | COc1cccc(-c2ccc3c(NC(=O)C4CC4)n[nH]c3n2)c1 [SB-710903] | 36 | 0 | 0 | 18 | 0 | 6 | 0 | 0 | 0 | 0
4 | Cn1cc(-c2ccc3c(c2)CCN3C(=O)Cc2cccc(Cl)c2)c2c(N)ncnc21 [GSK2606590] | 0 | 26 | 66 | 1 | 22 | 32 | 11 | 0 | 18 | 23
5 | O=C(Nc1cccc(-c2nn3ccccc3c2-c2ccnc(Nc3cccc(C(F)(F)F)c3)n2)c1)c1c(F)cccc1F [GSK292658] | 0 | 0 | 8 | 0 | 0 | 0 | 0 | 4 | 16 | 0
6 | Cl.c1ccc(-c2ccc3c(Nc4ccc5[nH]ccc5c4)ccnc3c2)nc1 [GW440138] | 0 | 0 | 0 | 9 | 0 | 0 | 0 | 0 | 0 | 24
7 | CCCCc1nn2ncccc2c1-c1ccnc(Nc2ccc(N3CCN(C)CC3)cc2)n1 [GW684941] | 62 | 0 | 53 | 9 | 14 | 0 | 0 | 0 | 0 | 11
8 | Cc1ccc(F)c(C(=O)Nc2cccc(-c3nn4ccccc4c3-c3ccnc(Nc4cccc(F)c4)n3)c2)c1F [GSK361061] | 0 | 0 | 0 | 8 | 18 | 12 | 9 | 14 | 16 | 5
9 | COc1cccc(NC(=O)NC2CCN(c3ccnc(Nc4cc(OC)c(OC)c(OC)c4)n3)C2)c1 (stereo not drawn) [GSK1379763] | 0 | 65 | 21 | 33 | 5 | 100 | 16 | 52 | 40 | 6
10 | c1ccc(-c2cnc3nccnn23)cc1 [AH20685] | 0 | 0 | 0 | 0 | 16 | 0 | 0 | 0 | 0 | 0
11 | CN(c1ccc(NC(=O)Nc2cc(C(F)(F)F)ccc2F)cc1)c1ccnc(Nc2ccc(S(N)(=O)=O)cc2)n1 [GW809893] | 0 | 100 | 0 | 15 | 26 | 31 | 20 | 0 | 37 | 38
12 | COC(=O)Nc1nc2ccc(Oc3ccc(NC(=O)Nc4cc(C(F)(F)F)ccc4F)cc3)cc2n1C.Cl [GW692089] | 25 | 0 | 0 | 0 | 0 | 0 | 0 | 0 | 0 | 27
13 | C[C@@H]1CC[C@@H](C(=O)Nc2ccccc2)CN1c1cc(-c2ccc3c(N)n[nH]c3c2)nc(N)n1 [GSK2286062] | 0 | 1 | 0 | 4 | 0 | 7 | 0 | 0 | 8 | 0
14 | COc1ccc(Nc2nccc(NCCNC(=O)c3cc4ccccc4s3)n2)cc1 [GSK1379896] | 3 | 0 | 22 | 0 | 14 | 13 | 0 | 0 | 21 | 7
15 | O=C(Nc1n[nH]c2nc(-c3ccc(O)cc3)ccc12)C1CC1 [SB-710363] | 0 | 0 | 3 | 17 | 2 | 0 | 0 | 12 | 0 | 2
